Data from PubChem BioAssay.
Unmarked numbers belong to inactive results. Calls of active or inactive are those of the source. Unless noted, no stated cut-off is given here; in the data, active means inhibition above about 25%; inactive means the rest.

Columns and labels:
[1] = target: Nuclear receptor coactivator 3 (Homo sapiens) (UniProt Q9Y6Q9); assay: SRC3 coactivator transcriptional activity inhibitors, confirmation, cell-based, luminescence, quadruplicate (AID 588792;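 active means mean inhibition over 43.08%, the solvent-only control mean plus 3 SD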;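 further: 0% = DMSO treated cells and 100% = gossypol at 36 µM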); settings: HEK293 GAL4-SRC3 luciferase reporter, at 3.6 µM, hits give high values
[2] = test system: transactivating tegument protein VP16 (Human herpesvirus 1), Gal4-VP16 luciferase reporter; assay: VP16 transactivation inhibitors, counter-screen for SRC3 inhibitor project, cell-based, luminescence, high throughput (AID 588794; in the data active means inhibition above about 30%); settings: mammalian cells, VP16-driven luciferase reporter luminescence; at 3.6 µM; hits give high values
[3] = target: Nuclear receptor coactivator 1 (Homo sapiens) (UniProt Q15788); assay: SRC1 coactivator transcriptional activity inhibitors, confirmation, cell-based, luminescence, quadruplicate (AID 588820;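 active means mean inhibition above 46.68%, the untreated control wells mean plus 3 SD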;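 further: 0% = DMSO wells and 100% = gossypol 36 µM treated wells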); settings: HEK293 GAL4-SRC1 luciferase reporter, at 3.6 µM, hits give high values
[4] = VP16 transactivation inhibitors, counter-screen for SRC1 inhibitor project, cell-based, luminescence, high throughput (AID 588824); settings: cell-based VP16 transactivation luciferase luminescence; at 3.6 µM; hits give high values

Sequence of Nuclear receptor coactivator 3 (Homo sapiens) (Q9Y6Q9 whole entry, looked up, the tested form may be a part): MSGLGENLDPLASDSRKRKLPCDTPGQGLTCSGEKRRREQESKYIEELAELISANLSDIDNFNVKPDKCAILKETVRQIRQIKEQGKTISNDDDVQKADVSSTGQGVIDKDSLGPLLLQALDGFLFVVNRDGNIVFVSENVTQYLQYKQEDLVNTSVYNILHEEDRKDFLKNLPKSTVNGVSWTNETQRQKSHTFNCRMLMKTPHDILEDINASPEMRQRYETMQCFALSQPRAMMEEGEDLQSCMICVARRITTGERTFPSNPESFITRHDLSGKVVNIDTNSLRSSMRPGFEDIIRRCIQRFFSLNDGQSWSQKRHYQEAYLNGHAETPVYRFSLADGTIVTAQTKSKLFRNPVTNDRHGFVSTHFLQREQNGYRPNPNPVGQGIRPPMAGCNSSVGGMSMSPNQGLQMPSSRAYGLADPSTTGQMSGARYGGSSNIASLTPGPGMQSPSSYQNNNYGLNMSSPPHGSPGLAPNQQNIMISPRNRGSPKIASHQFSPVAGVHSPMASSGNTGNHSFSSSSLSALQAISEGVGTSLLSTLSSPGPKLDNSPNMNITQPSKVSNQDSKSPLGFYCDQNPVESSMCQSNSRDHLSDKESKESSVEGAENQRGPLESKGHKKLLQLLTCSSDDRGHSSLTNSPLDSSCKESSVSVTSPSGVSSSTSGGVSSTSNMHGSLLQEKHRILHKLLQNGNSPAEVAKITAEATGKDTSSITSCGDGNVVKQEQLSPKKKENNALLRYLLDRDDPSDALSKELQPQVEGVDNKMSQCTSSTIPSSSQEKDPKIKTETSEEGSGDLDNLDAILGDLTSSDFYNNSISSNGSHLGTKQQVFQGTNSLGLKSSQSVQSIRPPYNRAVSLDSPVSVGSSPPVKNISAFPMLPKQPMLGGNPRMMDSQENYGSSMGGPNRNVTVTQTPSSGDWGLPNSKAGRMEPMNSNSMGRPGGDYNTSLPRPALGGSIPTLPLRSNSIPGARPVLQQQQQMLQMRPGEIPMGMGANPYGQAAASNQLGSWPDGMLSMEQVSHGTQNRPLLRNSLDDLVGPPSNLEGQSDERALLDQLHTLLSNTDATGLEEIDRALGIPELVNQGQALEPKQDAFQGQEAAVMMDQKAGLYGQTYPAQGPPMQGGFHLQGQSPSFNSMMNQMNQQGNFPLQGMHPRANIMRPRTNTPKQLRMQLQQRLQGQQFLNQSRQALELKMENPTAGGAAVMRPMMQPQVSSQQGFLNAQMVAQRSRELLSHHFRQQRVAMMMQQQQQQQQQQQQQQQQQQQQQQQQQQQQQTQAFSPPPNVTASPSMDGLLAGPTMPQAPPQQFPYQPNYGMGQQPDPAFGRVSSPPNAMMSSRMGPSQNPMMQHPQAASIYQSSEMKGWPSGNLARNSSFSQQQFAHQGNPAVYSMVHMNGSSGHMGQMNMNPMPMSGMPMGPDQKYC
Sequence of Nuclear receptor coactivator 1 (Homo sapiens) (Q15788 whole entry, looked up, the tested form may be a part): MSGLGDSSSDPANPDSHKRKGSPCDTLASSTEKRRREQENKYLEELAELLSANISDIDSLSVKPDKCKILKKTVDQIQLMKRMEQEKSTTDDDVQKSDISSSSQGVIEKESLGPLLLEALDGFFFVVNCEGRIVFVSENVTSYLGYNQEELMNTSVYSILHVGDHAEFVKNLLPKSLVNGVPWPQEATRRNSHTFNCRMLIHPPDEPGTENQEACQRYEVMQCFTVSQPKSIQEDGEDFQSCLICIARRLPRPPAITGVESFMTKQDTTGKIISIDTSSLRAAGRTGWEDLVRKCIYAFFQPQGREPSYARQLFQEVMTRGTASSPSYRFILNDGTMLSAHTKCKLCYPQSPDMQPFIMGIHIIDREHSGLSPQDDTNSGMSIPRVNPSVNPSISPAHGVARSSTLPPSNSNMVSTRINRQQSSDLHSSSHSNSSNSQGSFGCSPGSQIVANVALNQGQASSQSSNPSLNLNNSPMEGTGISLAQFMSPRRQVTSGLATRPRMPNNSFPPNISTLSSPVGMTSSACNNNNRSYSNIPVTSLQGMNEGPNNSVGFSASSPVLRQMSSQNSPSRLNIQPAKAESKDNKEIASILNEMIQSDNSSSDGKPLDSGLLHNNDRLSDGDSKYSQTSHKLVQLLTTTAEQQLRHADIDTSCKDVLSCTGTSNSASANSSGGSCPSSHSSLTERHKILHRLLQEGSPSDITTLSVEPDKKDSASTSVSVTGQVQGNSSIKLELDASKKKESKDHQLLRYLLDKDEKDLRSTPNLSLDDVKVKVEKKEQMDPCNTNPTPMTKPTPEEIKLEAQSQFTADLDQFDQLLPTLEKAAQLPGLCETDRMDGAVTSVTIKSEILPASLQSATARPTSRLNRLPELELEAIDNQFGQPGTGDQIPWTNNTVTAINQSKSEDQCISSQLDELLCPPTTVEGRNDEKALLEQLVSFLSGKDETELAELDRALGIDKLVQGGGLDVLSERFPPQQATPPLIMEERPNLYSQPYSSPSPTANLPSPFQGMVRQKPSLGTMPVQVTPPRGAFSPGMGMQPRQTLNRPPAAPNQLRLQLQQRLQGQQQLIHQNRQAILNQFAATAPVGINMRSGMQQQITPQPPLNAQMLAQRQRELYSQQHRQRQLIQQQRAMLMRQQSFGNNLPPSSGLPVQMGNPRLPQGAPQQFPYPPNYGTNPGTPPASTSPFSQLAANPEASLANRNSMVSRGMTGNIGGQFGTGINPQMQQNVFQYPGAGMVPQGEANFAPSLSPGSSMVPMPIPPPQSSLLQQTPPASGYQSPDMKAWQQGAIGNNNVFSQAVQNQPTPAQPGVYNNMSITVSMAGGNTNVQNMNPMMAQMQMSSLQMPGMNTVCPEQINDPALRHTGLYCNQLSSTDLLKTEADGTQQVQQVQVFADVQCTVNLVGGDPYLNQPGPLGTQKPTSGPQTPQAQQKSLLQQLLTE

SMILES | inhibition [1] | inhibition [2] | inhibition [3] | inhibition [4]
O=C(CCc1ccccc1)NC(c1cccs1)c1cc(Cl)c2cccnc2c1O (configuration not stated) | 55.5% (active) | 42% (active) | 45% | 45.9% (active)
CC(=O)NC(c1ccc(C)cc1)c1cc(Cl)c2cccnc2c1O (configuration not stated) | 26.4% | 22.3% | 36.4% | 29.6% (active)
Cc1cc2[nH]c3ccccc3c2c(C)n1 | -0.94% | 18.7% | -3.38% | 9.89%
CC(=O)NC(c1ccccc1)c1cc(Cl)c2cccnc2c1O (configuration not stated) | 29.2% | 30.1% (active) | 36% | 27% (active)
O=c1[nH]c(=S)ccn1C1OC(CO)C(O)C1O (configuration not stated) | 3.59% | -0.78% | -11.9% | -8.74%
Cc1ccc(S(=O)(=O)N2[C@@H](c3ccc(C(C)(C)C)cc3)C(C(=O)O)=CC[C@H]2c2ccc(Cl)cc2)cc1 | 16.6% | 23.9% | 28.7% | 19.6%
COc1ccc(-n2ncc3c(N4CCCCC4)ncnc32)cc1 | 51.2% (active) | 41.7% (active) | -11.5% | 23.9%
Cc1cc(C)c2nc3nc(C)c(C)cc3c(N)c2c1 | 13.7% | 49.7% (active) | 5.02% | 48% (active)
Cc1nnsc1C(=O)N/N=C/c1ccc2ccccc2c1O | 84.2% (active) | 71.3% (active) | 75% (active) | 69.8% (active)
O=C(Nc1nc(-c2ccc(S(=O)(=O)N3CCOCC3)cc2)cs1)c1ccccc1 | 0.95% | 19% | -17.1% | 12.6%
CN(C)c1ccc(Nc2ncnc3ccc(Br)cc23)cc1 | 47.3% (active) | 30.8% (active) | 40.8% | 20.2%
O=C(Nc1nc(-c2ccccc2)cs1)C1CCCN(S(=O)(=O)c2ccccc2)C1 (configuration not stated) | -1.67% | 16.4% | -23.1% | 22.9%
O=C(Nc1c(-c2ccccc2)[nH][nH]c1=O)c1cccc(C(F)(F)F)c1 | 15.3% | 6.35% | 22% | 0.94%
Nc1nc(CCl)nc(Nc2cccc3ccccc23)n1 | 42.7% | 15.4% | 16.1% | 18.8%
Nc1ccc(-c2cnc(N)c(C(=O)c3cccnc3)n2)cn1 | 85.8% (active) | 55.7% (active) | 74.3% (active) | 56% (active)
CC(C)c1ccc(-c2csc3ncnc(N4CCN(C)CC4)c23)cc1 | 42.1% | 35.5% (active) | 42.8% | 32.9% (active)
C(=Cc1cnc2ccccc2n1)c1ccc2c(c1)OCO2 | 58.3% (active) | 25.1% | -41.3% | 21.3%
Cc1ccc(S(=O)(=O)N2C[C@@H]3CCCC[C@@H]3[C@@H](C)[C@H]2c2cn(Cc3ccccc3)c3ncccc23)cc1 | 22.3% | 47.6% (active) | 25.8% | 42.2% (active)
COc1ccc(-c2cnc(N)nc2-c2ccc(OC)cc2O)cc1 | 22.5% | 13.7% | 29.7% | 18.4%
Cc1cc(/C=C2/C(=O)NN(c3ccccc3)C2=O)c(C)n1-c1ccc(O)cc1 | -13.6% | -41.7% | -66% | -74.4%
CC(=O)NC(C)c1cc(Cl)c2cccnc2c1O (configuration not stated) | 20.2% | 2.75% | 10.6% | 2.16%
COc1ccc(-c2c[n+]3c(n2-c2ccccc2)SCC3)cc1 | 17.9% | 14.3% | 11.1% | 21%
Cc1nc(N2CCC(C(N)=O)CC2)c2c(-c3cccs3)csc2n1 | 38% | 25.8% | 34.9% | 18.9%
O=C(C1CCC(CNS(=O)(=O)c2cccs2)CC1)N1CCN(c2ccc(Cl)cc2)CC1 (configuration not stated) | 13.8% | 30.5% (active) | 14.9% | 34.6% (active)
COc1ccc2[nH]c(=O)c(CN(CCN3CCCC3)C(=O)Nc3ccccc3Cl)cc2c1 | 31.9% | 20.4% | 36% | 18.6%
CC(C)(C)c1nnc(N/N=C/c2ccccc2O)n(N)c1=O | 80.1% (active) | 76.7% (active) | 74.4% (active) | 76.2% (active)
C/C(=N\Nc1ccc2nncn2n1)c1ccccn1 | 70.3% (active) | 65.5% (active) | 62% (active) | 56.6% (active)

SMILES | inhibition [1] | inhibition [2] | inhibition [3] | inhibition [4]
C=CC[n+]1ccc(/C=C2\C=Cc3cc(C)ccc3N2CC)c2ccccc21 | 79.4% (active) | 86% (active) | 63.8% (active) | 86.7% (active)
O=C(NN=C(c1ccccc1)c1ccccn1)c1ccccc1 | 44.2% (active) | 42.1% (active) | 36.7% | 43.1% (active)
N=c1c2c(-c3ccccc3)c(-c3ccccc3)n(Cc3ccccc3)c2ncn1CCCO | 12% | 53.2% (active) | 42.6% | 51% (active)
Oc1ccc(-c2n[nH]c(=S)n2-c2ccc3c(c2)OCCO3)c(O)c1 | 50% (active) | 34% (active) | 20.9% | 43.7% (active)
CC(C)(C)NC(=O)C(c1ccncc1)N(Cc1cccs1)C(=O)Cn1nnc(-c2ccc(F)cc2)n1 (configuration not stated) | 59.4% (active) | 35% (active) | 43% | 29.1% (active)
N=c1c2c(-c3ccccc3)c(-c3ccccc3)n(Cc3ccccc3)c2ncn1CCCn1ccnc1 | 26.8% | 62.5% (active) | 57.4% (active) | 62.8% (active)
COc1cc(/C=C/C(=O)Nc2ccc(OC)c(S(=O)(=O)N3CCOCC3)c2)ccc1OCC#N | 12.1% | 32.6% (active) | 19.1% | 40.3% (active)
Cc1cc(=O)[nH]c(Nc2cccc(Br)c2)n1 | 22.7% | 23.7% | 34.2% | 24.4%
CC(C)Cn1c(N)c(C(=O)CSc2ccc3c(c2)OCCO3)c(=O)n(C)c1=O | 35.5% | 56.9% (active) | 46% | 51.9% (active)
Cc1cc(/C=C2\Cc3ccccc3C2=O)c(C)n1-c1ccccc1 | 53.5% (active) | 18.6% | 20.5% | -2.62%
O=C(CCCOc1ccc(Cl)cc1Cl)N/N=C/c1ccccc1O | 26.1% | 22.3% | 29.5% | 15.2%
CCOC(=O)c1cc2sccc2n1CC(=O)N1CCc2ccccc21 | 43.4% (active) | 29.2% | 31.8% | 31.3% (active)
O=C(N/N=C/c1cc(Cl)ccc1O)C(=O)Nc1ccccc1OC(F)(F)C(F)F | 29.3% | 38.3% (active) | 37.7% | 44.3% (active)
Cn1c(=N)n(CC(=O)c2ccc(Cl)c(Cl)c2)c2ccccc21 | -33.3% | -30.2% | -189% | -61.4%
c1ccc2c(-c3cncc4ccccc34)cncc2c1 | 31.4% | 32.7% (active) | 36.4% | 28% (active)
CCOC(=O)c1c(C)c2c(=O)[nH]cnc2n1-c1ccccc1 | 51.5% (active) | 36.8% (active) | 59.9% (active) | 39.9% (active)
Cc1ccc(C(=O)NCCn2cc(SCC(=O)Nc3nnc(C)s3)c3ccccc32)cc1 | 18.6% | 4.22% | -32.5% | -0.04%
COc1cccc(-c2ccc3ncnc(NCc4ccc5c(c4)OCO5)c3c2)c1 | 37.3% | 30.1% (active) | 45.2% | 30% (active)
COc1ccc(-c2cn[nH]c2-c2ccc(OCc3ccc([N+](=O)[O-])cc3)cc2O)cc1 | 33.1% | 34% (active) | 39.1% | 27.4% (active)
NC(=O)c1sc2nccc(Nc3ccccc3)c2c1N | 70.9% (active) | 47.7% (active) | 53.8% (active) | 39.8% (active)
COc1cccc(C(=O)Nc2nc(-c3ccc(S(=O)(=O)N4CCOCC4)cc3)cs2)c1 | 3.89% | 9.14% | -19.1% | -0.53%
Oc1ccc(Nc2nc(N3CCCC3)c3ccccc3n2)cc1 | 25.6% | 42.7% (active) | 34% | 40.2% (active)
COc1ccc2c(c1OC)C(=O)N1c3ccccc3C(=O)N(c3ccccc3)C21 (configuration not stated) | 17.1% | 8.85% | -5.64% | 2.1%
COc1ccc(Cc2nnc(SCc3ccc([N+](=O)[O-])cc3)o2)cc1 | 26.2% | 15.8% | 19.3% | 17.4%
COc1ccc(C)cc1N=Nc1ccc(O)c2ncccc12 | 9.14% | -10.3% | -18.4% | 0.73%
Cc1nc(N)c(CC(Br)CBr)c(Cl)n1 (configuration not stated) | 31.8% | 35.4% (active) | 44.4% | 28.9% (active)
